cardiac RTF act – increases calcium sensitivity of human cardiac regulated thin filaments; P19429+P45379; IANBD-labeled TnC RTF fluorescence at EC20 calcium; 0% EC20 calcium, 100% full calcium; activation, % at 7.2 µM; actives 0.24% (n = 340,000);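 active = activation above the mean over all tested compounds plus 3 SD, cut at about 30% in these data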;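 note: rise in fluorescence read as greater calcium sensitivity of cardiac thin filaments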
IDE cell inh – inhibits human insulin-degrading enzyme in HEK cells | FAbetaB cleavage, fluorescence polarization | inhibition, % at 5.59 µM | P14735 | actives 0.41% (n = 320,000);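 active = percent inhibition above the average of all tested compounds plus 3 SD, set per screening campaign, cut at about 16% in these data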;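 note: IDE supplied by intact live HEK cells; FP after avidin binding of uncleaved biotin substrate so inhibition keeps polarization high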
Target sequence (P14735 whole entry, looked up): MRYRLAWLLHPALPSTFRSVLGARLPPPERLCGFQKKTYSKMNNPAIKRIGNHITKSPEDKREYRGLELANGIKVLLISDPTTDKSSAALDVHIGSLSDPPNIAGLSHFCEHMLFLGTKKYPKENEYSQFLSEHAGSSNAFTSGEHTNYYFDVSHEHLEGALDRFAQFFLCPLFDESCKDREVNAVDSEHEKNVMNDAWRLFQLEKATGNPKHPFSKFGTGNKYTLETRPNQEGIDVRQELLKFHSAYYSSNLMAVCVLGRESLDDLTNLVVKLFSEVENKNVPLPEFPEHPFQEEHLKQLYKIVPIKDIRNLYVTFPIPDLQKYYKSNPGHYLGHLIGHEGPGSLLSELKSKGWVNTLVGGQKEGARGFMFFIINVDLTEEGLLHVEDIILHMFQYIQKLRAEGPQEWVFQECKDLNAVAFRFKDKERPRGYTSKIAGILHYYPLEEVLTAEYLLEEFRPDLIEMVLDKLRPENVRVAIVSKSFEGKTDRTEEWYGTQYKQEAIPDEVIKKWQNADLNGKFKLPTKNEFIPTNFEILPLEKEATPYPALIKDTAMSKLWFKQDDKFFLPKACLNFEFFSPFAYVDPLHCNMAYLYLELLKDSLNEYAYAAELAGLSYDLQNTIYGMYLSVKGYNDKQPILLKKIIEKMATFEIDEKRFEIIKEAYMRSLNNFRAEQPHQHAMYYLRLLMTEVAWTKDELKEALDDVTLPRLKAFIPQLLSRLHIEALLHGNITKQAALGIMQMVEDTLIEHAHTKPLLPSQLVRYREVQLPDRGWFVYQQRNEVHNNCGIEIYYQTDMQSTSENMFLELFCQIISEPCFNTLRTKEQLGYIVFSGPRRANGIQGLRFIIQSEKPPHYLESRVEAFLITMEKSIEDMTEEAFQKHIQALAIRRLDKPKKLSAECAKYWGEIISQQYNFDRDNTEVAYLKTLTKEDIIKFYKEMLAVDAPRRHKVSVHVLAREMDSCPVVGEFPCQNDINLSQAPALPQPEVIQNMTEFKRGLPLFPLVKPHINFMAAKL
RTF Ca sens inh – cardiac RTF calcium desensitization | P19429+P45379 | IANBD-labeled cardiac RTF, Ca2+ fluorescence | inhibition, % at 7.15 µM | actives 0.12% (n = 340,000) | AID 493244;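 active = inhibition above the mean inhibition of all tested compounds plus 3 SD, cut at about 17% in these data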;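 note: assay run at fixed EC70 calcium of 1.6 mM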
IDE act – activators of human insulin-degrading enzyme in cells | HEK cells, FAbeta-B cleavage, fluorescence polarization; 0% vehicle, 100% cell-free pure enzyme wells | activation, % at 5.96 µM | actives 0.073% (n = 340,000);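 active = activation above the mean of all tested compounds plus 3 SD, set per screening campaign, cut at about 17% in these data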
Large screens that a line does not name were inactive. Only some compounds are listed: those with a hit (about 0.71% of all), similar ones and a draw of the others.

Nc1c(C(=O)c2ccc(Cl)cc2)sc2nsc(SCCN3CCOCC3)c12	cardiac RTF act 33
Cc1ccc(/C=C2/NC(=O)N(Cc3ccccc3F)C2=O)s1	cardiac RTF act 35
Cc1cc(N/N=C/c2ccc(F)cc2)nc(-n2nc(C)cc2C)n1	none (no result: cardiac RTF act, RTF Ca sens inh, IDE act)
COC(=O)c1ccc(/C(O)=C(\C#N)c2nc3ccccc3s2)cc1	none
O=C1c2cccc3c(O)ccc(c23)C(=O)N1c1ccc(Cl)cc1	cardiac RTF act 532, IDE act 52
Cc1nc(SCC(=O)Nc2ccc3[nH]c(=O)[nH]c3c2)nc(C)c1C	none
O=C(COC(=O)CCNS(=O)(=O)c1ccc(Cl)cc1)Nc1ccccc1OC(F)F	none (no result: IDE cell inh)
Cc1ccc(C2=N/C(=C\N3CCCCC3)C(=O)O2)cc1	none
O=C(c1ccco1)N1CCN(c2ncnc3c2[nH]c2ccc(Cl)cc23)CC1	IDE cell inh 67 (no result: cardiac RTF act, RTF Ca sens inh, IDE act)
CCCNC(=O)Cn1c(=O)/c(=C/c2ccc(-c3ccc([N+](=O)[O-])cc3)o2)s/c1=C\C(=O)C(C)(C)C	cardiac RTF act 52 (no result: IDE cell inh)
CCN(CC)c1ccc(/C=c2\sc3nc4ccccc4n3c2=O)c(O)c1	cardiac RTF act 53 (no result: IDE cell inh)
CN1CCN(c2nc3c(c(=O)n(C)c(=O)n3C)n2Cc2ccccc2F)CC1	cardiac RTF act 52
COc1ccc(CCNC(=O)COC(=O)c2cc(S(=O)(=O)N3CCOCC3)ccc2C)cc1OC	none
COCCn1c(C)cc(/C=C(\C#N)C(=O)OCC(=O)Nc2ccc(S(N)(=O)=O)cc2)c1C	none (no result: IDE cell inh)
CCN1CC=C2C(C1)C(c1ccc(Cl)s1)C(C#N)=C(N)C2(C#N)C#N (configuration not stated)	cardiac RTF act 30
CC(/C=N/NC(=O)c1nnn(-c2nonc2N)c1CN1CCCCC1)c1ccccc1 (configuration not stated)	none
CNC(=S)N(Cc1cccs1)Cc1cc2cc(OC)ccc2[nH]c1=O	IDE act 34
COc1ccc(N2C(=O)c3cccc4c(N(C)CCO)ccc(c34)C2=O)cc1	cardiac RTF act 48 (no result: IDE cell inh)
COC(=O)c1ccccc1NC(=O)CNCCc1ccc(OC)c(OC)c1	none
CN(Cc1ccc(F)cc1)S(=O)(=O)c1nnc(NC(=O)c2ccccc2Br)s1	none
CCNC(=O)CC1C(=O)N(c2ccc(F)cc2)C(=S)N1CCc1ccncc1 (configuration not stated)	none
Brc1ccc(-c2cnnc(N3CCCC3)n2)cc1	cardiac RTF act 79
CCOC(=O)c1cc(C#N)c(SCC(=O)c2cc(C#N)c(SC)nc2C)[nH]c1=O	cardiac RTF act 58
C=CCn1c(O)c(C2=c3ccccc3=NC2=O)sc1=Nc1ccc(O)cc1	IDE act 19
CCCCC(=O)Nc1ccc(NC(=O)c2ccc([N+](=O)[O-])cc2)cc1OC	none
O=C1CC2(CCCCC2)CC(=O)N1CCc1ccccc1	none (no result: IDE cell inh)
O=C(CSC1=NNC(c2ccccn2)S1)Nc1ccccc1 (configuration not stated)	IDE cell inh 25
O=c1[nH]c(=S)[nH]c2c1CN(Cc1ccc(F)cc1)CC2	none
CN(C)/C=C1\C=C2C(=O)c3ccccc3N2C1=O	cardiac RTF act active, IDE act 46
C[C@H](NC(=O)C1CC(=O)N(c2ccc3c(c2)OCCO3)C1)C(=O)N1CCCCC1 (some centres not stated)	none
O=C(CC1C(=O)N(c2ccc(Cl)cc2)C(=S)N1CCc1ccncc1)Nc1ccc(F)cc1 (configuration not stated)	cardiac RTF act 39
COc1ccc2c(c1)CN(C)S(=O)(=O)c1ccccc1-2	none (no result: IDE cell inh)
COC(=O)c1ccccc1-c1c2ccc(=N)cc-2oc2cc(N)ccc12	cardiac RTF act active, IDE act 39 (no result: RTF Ca sens inh)
CCOc1ccc2nc(NC(=O)CSc3nc4c(c(=O)n(C)c(=O)n4C)n3C(C)C)sc2c1	none
Cc1nn(-c2ccccc2)c(N2CCCC2)c1/C=C1\N=C(c2ccc(OC(C)C)cc2)OC1=O	cardiac RTF act 64
COc1ccc(S(=O)(=O)N2CCCC(C(=O)N3CCOCC3)C2)cc1OC (configuration not stated)	none
CCC1CCCCN1S(=O)(=O)c1ccc([N+](=O)[O-])cc1 (configuration not stated)	none
CN1C(=O)c2cccc3c(Cl)ccc(c23)C1=O	none
COc1ccc2[nH]c(=O)c(CN(Cc3cccs3)C(=S)Nc3cccc(C)c3)cc2c1	none
Cc1ccc(NS(=O)(=O)c2ccc3c(c2)C(=O)c2ccccc2C3=O)c(C)c1	none
COc1cccc(CN2CCNC(=O)C2CC(=O)N(C)CCC2CCOCC2)c1OC (configuration not stated)	none
CCOC(=O)c1cc(C#N)c(SCC(N)=O)[nH]c1=O	none
CCOc1cc(/C=N/Nc2cc(C)nc(-n3nc(C)cc3C)n2)ccc1O	IDE act 22
CCCn1c(=O)c(C(=O)NCc2ccc3c(c2)OCO3)c(O)c2ccccc21	none (no result: IDE cell inh)
COc1ccccc1C(=O)C1CCCN(C(=O)c2ccco2)C1 (configuration not stated)	none
CCCCC(=O)Nc1ccc(C(=O)Nc2ccc(OC)cc2[N+](=O)[O-])cc1	cardiac RTF act 81
CN1\C(=C/C=C/C=C/C=[N+](C)C)C(C)(C)c2ccccc21	cardiac RTF act 218 (no result: IDE cell inh)
CCOC(=O)c1c(CSC(=N)N)n(-c2ccc(C)cc2)c2cc(Br)c(OC(C)=O)cc12	IDE act 18
CC1(NC(=O)CSc2nnc(-c3c[nH]c4ccccc34)n2C2CC2)CCS(=O)(=O)C1 (configuration not stated)	none
CCOC(=O)/C(=C\c1ccc(N2CCC(c3ccccc3)=N2)cc1)C(C)=O	cardiac RTF act 72 (no result: IDE cell inh)
Nc1cc2nc[nH]c2cc1N	none (no result: IDE cell inh)
CCCCCCn1c(=O)[nH]c2nc3cc(N)c(C)cc3nc2c1=O	cardiac RTF act 627 (no result: IDE cell inh)
CCCCCN1CC(=O)N2Cc3[nH]c4ccccc4c3C[C@H]2C1=O	none
COC(=O)COc1c(Cl)cc(C(c2c(C)[nH][nH]c2=O)c2c(C)[nH][nH]c2=O)cc1OC	none (no result: IDE cell inh)
O=C(Cn1sc2ccccc2c1=O)NC12CC3CC(CC(C3)C1)C2	IDE cell inh 58
O=C1C=C(O)c2c(O)cc(O)c(O)c2C1=O	RTF Ca sens inh 31
CCOC(=O)c1c(CSC(=N)N)n(C)c2cc(Br)c(OC(C)=O)cc12	none
CN1/C(=C/C=C(C#N)C#N)C(C)(C)c2ccccc21	none
CCC1CCCCN1S(=O)(=O)c1ccc(S(=O)(=O)N2CCN(S(=O)(=O)CC)CC2)cc1 (configuration not stated)	IDE act 18
O=C1c2cccc3c(O)ccc(c23)C(=O)N1Cc1ccco1	cardiac RTF act 574, IDE act 30 (no result: IDE cell inh)
Cc1cc(Cl)ccc1OC(C)C(=O)NN=C1CCCCCC1 (configuration not stated)	none
O=C(NCc1cccc(Cl)c1)c1ccc2ccccc2n1	none
CNc1ccc2c3c(cccc13)C(=O)N(C)C2=O	cardiac RTF act active, IDE act 59
Cc1nc2cc(F)ccc2n1C1CCN(C(=O)c2c(F)cccc2F)CC1	none
